In PubChem BioAssay (NCATS):
Values joined by “and” are separate entries in the source; they are usually repeats but may differ in a detail not shown here. Identical values can stand only once. Results filed as inconclusive are left out. Active and inactive are the calls of the source. Unless noted, the call rests on the fitted dose curve; in most records, active means well fitted curve in the direction sought with a large enough effect; inconclusive means small, poorly fitted or top-dose-only effect, or another doubt; inactive means no such curve, though single readings can be large; an effect the other way counts as inactive or inconclusive.

Tests used:
MKL-2 = assay: qHTS assay to identify novel small-molecules to repurpose for Merkel cell carcinoma treatment (AID 1296009); details: MCC and control cell lines, CellTiter-Glo viability, 72 h; series mostly up to 46 µM; further: nearly all actives have a fitted effect of over 60% in size; further: potency means the concentration at half of the fitted maximal effect
Outline: (§1)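 After compound transfer in DMSO, plates were kept 72 hr at 37 degree celsius. Luminescent ATP signal from CellTiter-Glo served as viability measure, normalized against DMSO and no-cell controls.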

UISO = assay: as above; details: MCC and control cell lines, CellTiter-Glo viability, 72 h; series mostly up to 46 µM
Outline: as §1

WaGa = assay: as above; details: MCC and control cell lines, CellTiter-Glo viability, 72 h; series mostly up to 46 µM
Outline: as §1

C33A = assay: Primary qHTS to identify gynecologic anti-cancer compounds using libraries of approved drugs and bioactive compounds (AID 1345084); details: Gynecologic cancer cell panel viability, ATPlite luminescence, 48 h; series mostly up to 57.5 µM; further: on the % scale 0 is the no-effect control and ±100 the full control effect; nearly all actives have a fitted effect of over 55% in size
Outline: (§2)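 Five-point cytotoxicity, 48 h drug exposure at 37 C, 5% CO2, on cells seeded 16 h beforehand. ATP content read by ATPlite luminescence.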

CAOV3 = assay: as above; details: Gynecologic cancer cell panel viability, ATPlite luminescence, 48 h; series mostly up to 57.5 µM
Outline: as §2

CASKI = assay: as above; details: Gynecologic cancer cell panel viability, ATPlite luminescence, 48 h; series mostly up to 57.5 µM
Outline: as §2

Es-2 = assay: as above; details: Gynecologic cancer cell panel viability, ATPlite luminescence, 48 h; series mostly up to 57.5 µM
Outline: as §2

Hek293T = assay: as above; details: Gynecologic cancer cell panel viability, ATPlite luminescence, 48 h, control line for the selectivity index; series mostly up to 57.5 µM
Outline: as §2

JEG-3 = assay: as above; details: Gynecologic cancer cell panel viability, ATPlite luminescence, 48 h; series mostly up to 57.5 µM
Outline: as §2

PA-1 = assay: as above; details: Gynecologic cancer cell panel viability, ATPlite luminescence, 48 h; series mostly up to 57.5 µM
Outline: as §2

SKOV3 = assay: as above; details: Gynecologic cancer cell panel viability, ATPlite luminescence, 48 h; series mostly up to 57.5 µM
Outline: as §2

Tov-21-G = assay: as above; details: Gynecologic cancer cell panel viability, ATPlite luminescence, 48 h; series mostly up to 57.5 µM
Outline: as §2

Tov112D = assay: as above; details: Gynecologic cancer cell panel viability, ATPlite luminescence, 48 h; series mostly up to 57.5 µM
Outline: as §2

[1] = Drug repurposing screens with cells derived from glioblastoma tumor samples (AID 1345199); details: GBM patient neurospheres viability, ATP luminescence, 48 h; further: nearly all actives have a fitted effect of over 40% in size; further: potency means the concentration at half of the fitted maximal effect; on activity, negative = cell killing: on the % scale 0 is the no-effect control and ±100 the full control effect
Outline: (§3)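 Four patient lines of CD133+ GBM neurospheres were screened at several concentrations; hits were retested in those lines plus three slower-growing GBM lines, using 48-hour treatment and ATP-based viability.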

astro = assay: as above; details: viability, ATP luminescence, 48 h; series mostly up to 45.9 µM
Outline: as §3

OV90 = assay: Primary qHTS to identify gynecologic anti-cancer compounds using libraries of approved drugs and bioactive compounds (AID 1345084); details: Gynecologic cancer cell panel viability, ATPlite luminescence, 48 h; series mostly up to 57.5 µM; further: on the % scale 0 is the no-effect control and ±100 the full control effect; nearly all actives have a fitted effect of over 55% in size
Outline: as §2

HeLa = assay: as above; details: Gynecologic cancer cell panel viability, ATPlite luminescence, 48 h; series mostly up to 57.5 µM
Outline: as §2

[2] = biological target: Nuclear receptor subfamily 1 group I member 2 (Rattus norvegicus) (UniProt Q9R1A7); assay: qHTS assay for small molecule activators of the rat pregnane X receptor (rPXR) signaling pathway (AID 651751; call rule not given here; further: 0% is about no effect); details: rPXR reporter cells, luciferase (One-Glo), 24 h
Chain of Nuclear receptor subfamily 1 group I member 2 (Rattus norvegicus) (Q9R1A7 whole entry, looked up): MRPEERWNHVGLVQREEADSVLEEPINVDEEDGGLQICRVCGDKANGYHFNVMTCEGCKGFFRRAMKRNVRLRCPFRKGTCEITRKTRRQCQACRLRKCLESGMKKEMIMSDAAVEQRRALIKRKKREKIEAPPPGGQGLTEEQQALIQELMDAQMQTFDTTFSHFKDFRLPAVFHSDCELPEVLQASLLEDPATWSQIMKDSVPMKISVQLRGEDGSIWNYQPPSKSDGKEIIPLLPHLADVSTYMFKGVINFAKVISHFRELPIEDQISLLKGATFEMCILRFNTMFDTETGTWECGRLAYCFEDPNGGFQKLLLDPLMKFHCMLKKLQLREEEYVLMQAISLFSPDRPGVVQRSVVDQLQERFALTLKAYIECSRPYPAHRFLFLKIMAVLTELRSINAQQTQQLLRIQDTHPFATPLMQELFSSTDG

[3] = at 46.1 µM (top of the series), tumour line C
[4] = at 45.9 µM (top of the series), tumour line B
[5] = at 45.9 µM (top of the series), tumour line D
[6] = at 46 µM (top of the series), tumour line A

NC(N)=NC(=O)Cc1c(Cl)cccc1Cl
active: Potency ([1]; tumour line A) 5.62 µM
inactive: Potency (MKL-2) | Potency (UISO) | Potency (WaGa) | Potency (C33A) | Potency (CAOV3) | Potency (CASKI) | Potency (Es-2) | Potency (Hek293T) | Potency (JEG-3) | Potency (PA-1) | Potency (SKOV3) | Potency (Tov-21-G) | Potency (Tov112D) | activity, negative = cell killing [1, 3] -19.8% | Potency (astro)

CCN(CC)CCOCCOC(=O)C1(c2ccccc2)CCCC1
inactive: Potency (MKL-2) | Potency (UISO) | Potency (C33A) | Potency (CAOV3) | Potency (CASKI) | Potency (Es-2) | Potency (Hek293T) | Potency (JEG-3) | Potency (OV90) | Potency (PA-1) | Potency (SKOV3) | Potency (Tov-21-G) | Potency (Tov112D) | activity, negative = cell killing [1, 3] -28.4%
active: Potency ([1]; tumour line A) 2.24 µM | Potency ([1]; tumour line D) 12.6 µM | Potency (astro) 35.5 µM

Nc1c2c(nc3ccccc13)CCCC2O (stereo unspecified)
inactive: Potency (MKL-2) | Potency (WaGa) | Potency (C33A) | Potency (CAOV3) | Potency (CASKI) | Potency (Es-2) | Potency (Hek293T) | Potency (JEG-3) | Potency (OV90) | Potency (PA-1) | Potency (SKOV3) | Potency (Tov-21-G) | Potency (Tov112D) | activity, negative = cell killing [1, 4] 4.45% | activity, negative = cell killing [1, 5] 4.03% | activity, negative = cell killing [1, 3] -7.2%

O=C(O)CN(CCN(CC(=O)O)CC(=O)O)CCN(CC(=O)O)CC(=O)O
inactive: Potency (MKL-2) | Potency (UISO) | Potency (WaGa) | Potency (C33A) | Potency (CAOV3) | Potency (CASKI) | Potency (Es-2) | Potency (Hek293T) | Potency (JEG-3) | Potency (OV90) | Potency (PA-1) | Potency (SKOV3) | Potency (Tov-21-G) | Potency (Tov112D) | activity, negative = cell killing [1, 4] -4.92% | activity, negative = cell killing [1, 5] -0.113% | activity, negative = cell killing [1, 3] -9.95% | Potency (astro)

CN(C(=O)CCCOc1ccc2[nH]c(=O)ccc2c1)C1CCCCC1
inactive: Potency (MKL-2) | Potency (UISO) | Potency (WaGa) | Potency (C33A) | Potency (CAOV3) | Potency (CASKI) | Potency (Es-2) | Potency (Hek293T) | Potency (JEG-3) | Potency (OV90) | Potency (Tov-21-G) | Potency (Tov112D) | activity, negative = cell killing [1, 4] -16.8%
active: Potency ([1]; tumour line A) 11.2 µM

C=CCc1ccccc1OCC(O)CNC(C)C (stereo unspecified)
inactive: Potency (MKL-2) | Potency (UISO) | Potency (WaGa) | Potency (C33A) | Potency (CASKI) | Potency (Es-2) | Potency (HeLa) | Potency (Hek293T) | Potency (JEG-3) | Potency (OV90) | Potency (PA-1) | Potency (SKOV3) | Potency (Tov-21-G) | Potency (Tov112D) | activity, negative = cell killing [1, 4] -18% | activity, negative = cell killing [1, 5] -4.74% | activity, negative = cell killing [1, 3] -6.66%

CCCCNC(=O)NS(=O)(=O)c1ccc(C)cc1
inactive: Potency (MKL-2) | Potency (UISO) | Potency (WaGa) | Potency (C33A) | Potency (CASKI) | Potency (Es-2) | Potency (HeLa) | Potency (Hek293T) | Potency (JEG-3) | Potency (OV90) | Potency (PA-1) | Potency (SKOV3) | Potency (Tov-21-G) | Potency (Tov112D) | activity, negative = cell killing [1, 4] -7.32% | activity, negative = cell killing [1, 5] -11.9% | activity, negative = cell killing [1, 6] -4.33% | activity, negative = cell killing [1, 3] 8.27% | Potency (astro) | max response [2] -1.54% and 0.831%

CCn1nc(C(=O)O)c(=O)c2cc3c(cc21)OCO3
inactive: Potency (MKL-2) | Potency (UISO) | Potency (WaGa) | Potency (C33A) | Potency (CAOV3) | Potency (CASKI) | Potency (Es-2) | Potency (Hek293T) | Potency (JEG-3) | Potency (OV90) | Potency (PA-1) | Potency (Tov-21-G) | Potency (Tov112D) | activity, negative = cell killing ([1]; at 20 µM (top of the series), tumour line C) -1.32% | activity, negative = cell killing ([1]; at 21.2 µM (top of the series), tumour line B) -10.1% | activity, negative = cell killing ([1]; at 21.2 µM (top of the series), tumour line D) -5.8% | activity, negative = cell killing ([1]; at 21.3 µM (top of the series), tumour line A) -22.7% | Potency (astro)

CCCN(CCC)CCc1cccc2c1CC(=O)N2
inactive: Potency (MKL-2) | Potency (UISO) | Potency (WaGa) | Potency (C33A) | Potency (CASKI) | Potency (Es-2) | Potency (HeLa) | Potency (Hek293T) | Potency (JEG-3) | Potency (OV90) | Potency (PA-1) | Potency (SKOV3) | Potency (Tov-21-G) | Potency (Tov112D) | activity, negative = cell killing [1, 4] -4.59% | activity, negative = cell killing [1, 5] 4.33% | activity, negative = cell killing [1, 3] 2.12% | Potency (astro)

Cc1nnc(SCC2=C(C(=O)O)N3C(=O)[C@@H](NC(=O)Cn4cnnn4)[C@H]3SC2)s1
active: Potency (MKL-2) 13.3 µM
inactive: Potency (UISO) | Potency (C33A) | Potency (CAOV3) | Potency (CASKI) | Potency (Es-2) | Potency (Hek293T) | Potency (JEG-3) | Potency (OV90) | Potency (PA-1) | Potency (SKOV3) | Potency (Tov-21-G) | Potency (Tov112D) | activity, negative = cell killing [1, 4] -10.7% | activity, negative = cell killing [1, 5] -8.75% | activity, negative = cell killing [1, 3] -9.01%

CN(C)CCCN1c2ccccc2Sc2ccc(C(F)(F)F)cc21
inactive: Potency (HeLa) | Potency (JEG-3)
active: Potency (MKL-2) 13.3 µM | Potency (WaGa) 26.6 µM

COc1ccc2c(c1OC)C(=O)O[C@@H]2[C@H]1c2c(cc3c(c2OC)OCO3)CCN1C
inactive: Potency (MKL-2) | Potency (C33A) | Potency (Es-2) | Potency (HeLa) | Potency (Hek293T) | Potency (JEG-3) | Potency (OV90) | Potency (PA-1) | Potency (Tov-21-G) | Potency (Tov112D) | activity, negative = cell killing [1, 4] -11.4% | activity, negative = cell killing [1, 5] -14.1% | activity, negative = cell killing [1, 3] 1.26% | Potency (astro)

O=C(CCNNC(=O)c1ccncc1)NCc1ccccc1
inactive: Potency (MKL-2) | Potency (UISO) | Potency (C33A) | Potency (CAOV3) | Potency (CASKI) | Potency (Es-2) | Potency (Hek293T) | Potency (JEG-3) | Potency (OV90) | Potency (PA-1) | Potency (SKOV3) | Potency (Tov-21-G) | Potency (Tov112D) | activity, negative = cell killing [1, 4] -4.66% | activity, negative = cell killing [1, 5] -5.12% | activity, negative = cell killing [1, 6] -24.8% | activity, negative = cell killing [1, 3] 1.75% | Potency (astro)

O=c1[nH]c(=O)n([C@H]2C[C@H](O)[C@@H](CO)O2)cc1Br
inactive: Potency (MKL-2) | Potency (C33A) | Potency (CASKI) | Potency (Es-2) | Potency (Hek293T) | Potency (JEG-3) | Potency (OV90) | Potency (PA-1) | Potency (SKOV3) | Potency (Tov-21-G) | Potency (Tov112D) | activity, negative = cell killing [1, 4] -18.1% | activity, negative = cell killing [1, 5] 7.04% | activity, negative = cell killing [1, 3] -12.6% | Potency (astro)
